Shown are actives, neighbours in structure and some others; about 7.9% of the full set was active somewhere.
HCV inh: qHTS Assay for Inhibitors of Hepatitis C Virus (HCV) | Potency, µM (doses to about 41.8 µM), hits mostly inhibitors | 340,000 compounds, 3.4% hits | Huh7.5.1 HCVcc-Cre infection, luciferase reporter, 44 h
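Infectious HCVcc-Cre (~0.5 moi) was added to cells just after compound, with cells seeded 4 h earlier at 1,000 per well. Luciferase activity after 44 h culture reported infection; substrate was incubated 15 min at room temperature before reading.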
Marburg entry inh: qHTS for inhibitors of binding or entry into cells for Marburg Virus; Marburg virus pseudotyped entry inhibition, cell reporter; Potency, µM (doses to about 37.8 µM), most hits filed as inhibitors; 300,000 compounds, 1.8% hits; AID 540276, 2011; calls by dose curve; tested in HEK293 cells
FMDV antiviral: High Throughput Screening for Foot and Mouth Disease Virus Antivirals; 410,000 compounds, 1.2% hits; Potency, µM (doses to about 57.9 µM), actives largely listed as inhibitors; FMDV antiviral cell-based qHTS; calls by dose curve; tested in HEK293T cells; further: read-out not given here; nearly all actives have a fitted effect of over 45% in size
HCMV inh: qHTS Assay for inhibitors of the human cytomegalovirus (HCMV); HFF cells, HCMV-luciferase reporter, 72 h; stronger effect = lower value; activity change, negative = inhibition, % at 57.5 µM; 410,000 compounds, 4.5% hits; AID 1259415, 2018; in the data active means activity change below about -60%; inconclusive means no clear call, values can overlap the other calls; inactive means above about -39%
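Screen run at 2 compound doses on HFFs infected with reporter HCMV, MOI 1 PFU/cell. Luciferase activity from cell lysates at 72 h post infection gave inhibition relative to buffer-only and Salinomycin wells.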
LASV entry inh: qHTS for Inhibitors of binding or entry into cells for Lassa Virus. Lassa virus pseudotype entry inhibition, cell reporter. Potency, µM (series often up to 37.9 µM), actives largely listed as inhibitors. 300,000 compounds, 1.2% hits; calls by dose curve; tested in HEK293 cells; further: nearly all actives have a fitted effect of over 50% in size
HCV confirm: qHTS Assay for Inhibitors of Hepatitis C Virus (HCV): Confirmation Assay for Cherry-picked Compounds; shares compounds with HCV inh; HCVcc-Cre infectious virus cell assay, luciferase, inhibition; Potency, µM (top dose mostly 41.8 µM), usual class: inhibitors; 640 compounds, 78% hits; AID 720575, 2013; further: nearly all actives have a fitted effect of over 80% in size
HCV cytotox: qHTS Assay for Inhibitors of Hepatitis C Virus (HCV): Cytotoxicity Counterscreen for Cherry-picked Compounds; AID 720576, 2013; HCV host cell line cytotoxicity counterscreen; 640 compounds, 22% hits; shares compounds with HCV inh; Potency, µM (doses to about 41.8 µM), most hits filed as inhibitors;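 further: 44 h compound exposure; nearly all actives have a fitted effect of over 55% in size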
Of the large screens only hits and unclear results are named; the others gave an inactive call (follow-up assays come after a bar, where shown). Unless noted, the call rests on the fitted dose curve; in most records, active means well fitted curve in the direction sought with a large enough effect; inconclusive means small, poorly fitted or top-dose-only effect, or another doubt; inactive means no such curve, though single readings can be large; an effect the other way counts as inactive or inconclusive.

CCOC(=O)c1c(C)nc2c3ccccc3ccn12	HCV inh 7.1µM, Marburg entry inh inconclusive | HCV confirm inactive | HCV cytotox inactive
Cc1ccccc1C(=O)Nc1ccccc1-c1nnn(CC(=O)Nc2ccc3c(c2)OCCO3)n1	HCV inh 5µM, Marburg entry inh inconclusive, FMDV antiviral inconclusive | HCV confirm inconclusive | HCV cytotox inactive
Cc1ccc(NC(=O)C2CCCN(S(=O)(=O)c3c(C)nn(C)c3C)C2)c(C)c1 (stereo not given)	none (no result: HCV inh)
O=c1oc(C2(O)CCCCC2)cc2ccc(-c3ccc4[nH]ccc4c3)cc12	HCV inh 1.1µM, HCMV inh -93 (no result: Marburg entry inh, LASV entry inh) | HCV confirm inconclusive | HCV cytotox inactive
O=C(COc1ccc(/C=N/NC(=O)c2cc3ccccc3o2)cc1Cl)Nc1ccccc1	HCV inh 5.6µM, Marburg entry inh inconclusive, LASV entry inh 8.9µM (no result: HCMV inh) | HCV confirm 7µM | HCV cytotox 7µM
CN(C)c1ccc(/C=C2\Oc3ccc(C#Cc4cccc(N)c4)cc3C2=O)cc1	HCV inh inconclusive (no result: Marburg entry inh, HCMV inh, LASV entry inh) | HCV confirm 8.9µM | HCV cytotox inactive
C/C(=N\NC(=O)c1c(Cl)c(C)nn1C)c1ccc(NC(=O)c2ccncc2)cc1	HCV inh inconclusive
CCOC(=O)c1ccc(OCC2c3cc(OC)c(OC)cc3CCN2C(=O)Cc2ccc(F)cc2)cc1 (stereo not given)	LASV entry inh inconclusive (no result: HCV inh, Marburg entry inh)
COc1ccc(CCC(C)NC(=O)Cc2ccc(OC)c(OC)c2)c(OC)c1 (stereo not given)	HCV inh 7.1µM, FMDV antiviral inconclusive (no result: Marburg entry inh, LASV entry inh) | HCV confirm 11µM | HCV cytotox inconclusive
Fc1cccc(Cl)c1Cn1nnc2c(NCc3ccccn3)ncnc21	FMDV antiviral inconclusive
C=C1C[C@@]2(C)CCCC3=CC(=O)C=C[C@@]32Oc2ccccc21	none (no result: HCV inh, Marburg entry inh, FMDV antiviral, LASV entry inh)
CC(C)(C)C1CCc2c(sc3ncn(N)c(=N)c23)C1 (stereo not given)	HCV inh inconclusive, FMDV antiviral inconclusive, HCMV inh inconclusive (no result: Marburg entry inh, LASV entry inh) | HCV confirm 6.3µM | HCV cytotox inconclusive
COc1ccccc1NC(=O)C(C)OC(=O)c1cc2ccccc2[nH]1 (stereo not given)	HCV inh inconclusive, FMDV antiviral inconclusive (no result: Marburg entry inh, LASV entry inh) | HCV confirm 7.9µM | HCV cytotox 18µM
CCN(CC)S(=O)(=O)c1ccc2c(c1)C(=NO)c1cc(S(=O)(=O)N(CC)CC)ccc1-2	HCV inh 4.5µM, Marburg entry inh inconclusive, FMDV antiviral 20µM, LASV entry inh inconclusive | HCV confirm 7µM | HCV cytotox inconclusive
Cc1ccc(Oc2nc3c(c(=O)n(Cc4ccccc4Cl)c(=O)n3C)n2C)cc1C	none (no result: HCV inh)
CC(=O)Nc1cccc(Nc2cc3c(cn2)cc(-c2cnn(C)c2)n3Cc2ccccc2)c1	none (no result: HCV inh, Marburg entry inh, FMDV antiviral, LASV entry inh)
NS(=O)(=O)c1ccc(N=Cc2c(O)n(C3CCCCC3)c(=O)n(C3CCCCC3)c2=O)cc1	HCV inh inconclusive, Marburg entry inh inconclusive, LASV entry inh inconclusive (no result: FMDV antiviral)
O=C(CCc1ccccc1)N/N=C\c1cc2c(cc1Br)OCO2	LASV entry inh inconclusive
COCCN(C(=O)COC(=O)c1cc2c(s1)CCC2)c1c(N)n(Cc2ccccc2)c(=O)[nH]c1=O	HCV inh inconclusive, Marburg entry inh inconclusive | HCV confirm inactive | HCV cytotox inactive
Cc1onc(-c2ccccc2)c1-c1nnc(-c2ccccc2C(F)(F)F)o1	HCV inh inconclusive, Marburg entry inh inconclusive, FMDV antiviral inconclusive | HCV confirm 25µM | HCV cytotox inactive
OC1CCN(c2c3c(nc4cc(-c5ccc(F)cc5)nn24)CCC3)CC1	HCV inh inconclusive | HCV confirm 5µM | HCV cytotox inactive
CCn1c(SC)nnc1-c1sc2cc(Cl)ccc2c1Cl	HCV inh 5.6µM, HCMV inh inconclusive | HCV confirm inactive | HCV cytotox inactive
Cc1ccc(-c2cc(-c3ccccc3)c(C#N)c(Br)n2)cc1	Marburg entry inh inconclusive
CCOC(=O)c1nnc2c(-c3ccc(Cl)cc3)c(C)nn2c1C	none (no result: HCV inh)
COc1ccc(COC(=O)Nc2cc3c(C(F)(F)F)nn(C)c3s2)cc1	HCV inh inconclusive, FMDV antiviral inconclusive
COC(=O)c1cc2ccsc2n1CC(=O)Nc1cc(Cl)ccc1OC	HCV inh 3.2µM, HCMV inh -97 (no result: FMDV antiviral) | HCV confirm 7.9µM | HCV cytotox 14µM
Cc1cc(C(=O)COC(=O)c2ccc(O)cc2O)c(C)n1-c1ccccc1	HCV inh inconclusive, Marburg entry inh inconclusive, LASV entry inh 11µM | HCV confirm 18µM | HCV cytotox inactive
Cc1ccc(C(=O)c2cc([N+](=O)[O-])ccc2N2CCCCC2)c(C)c1	HCV inh inconclusive, Marburg entry inh inconclusive, FMDV antiviral inconclusive, HCMV inh -92, LASV entry inh inconclusive | HCV confirm inconclusive | HCV cytotox inactive
Cc1nc(N)nc(N)c1CCCc1ccc(Cl)c(Cl)c1	HCV inh 4µM, Marburg entry inh inconclusive, HCMV inh -87, LASV entry inh inconclusive | HCV confirm 7µM | HCV cytotox inconclusive
CCOC(=O)c1ccc(NC(=O)c2ccc(CN3C(=O)CCn4nc(C)cc43)cc2)cc1	none (no result: HCV inh, Marburg entry inh)
O=C(NC1c2ccccc2-c2ccccc21)c1ccco1	HCV inh inconclusive | HCV confirm 7.9µM | HCV cytotox inactive
C/C(=N/OCO/N=C(\C)c1ccc(F)cc1F)c1ccc(F)cc1F	none
O=c1c(-c2ccc(Cl)cc2)nc2cnc(N3CCNCC3)nc2n1-c1ccccc1	none (no result: HCV inh, Marburg entry inh, HCMV inh, LASV entry inh)
Cc1ccc(OCCCCNC2CCCC(C)C2C)c(C)c1 (stereo not given)	HCV inh 7.9µM, Marburg entry inh 11µM, LASV entry inh inconclusive | HCV confirm 25µM | HCV cytotox inconclusive
N#C/C(=C/c1ccc(-c2cccc([N+](=O)[O-])c2)o1)C(=O)Nc1nc(-c2cccs2)cs1	Marburg entry inh inconclusive
C=CCC12OC3(OC)CC1[C@H](C)[C@@H](c1ccccc1)C2[C@]3(O)CC=C (stereo not given in full)	none (no result: HCV inh, FMDV antiviral, HCMV inh, LASV entry inh)
N=c1n(CCO)c2ccccc2n1CCOc1ccc(F)cc1	none (no result: HCV inh)
COc1ccc2c(c1)nc(N)n2Cc1ccccc1	HCV inh inconclusive, Marburg entry inh inconclusive
CN1CCN(c2nccc3[nH]c(-c4ccccc4Cl)nc23)CC1	none (no result: HCV inh, Marburg entry inh, FMDV antiviral, LASV entry inh)
c1ccc(CNc2nc3ccccc3c3nc(-c4ccccc4)nn23)cc1	none (no result: HCV inh, LASV entry inh)
O=C(NC(Nc1nc2ccc([N+](=O)[O-])cc2s1)(C(F)(F)F)C(F)(F)F)c1cccnc1	HCV inh 4.5µM, Marburg entry inh inconclusive, FMDV antiviral 2.8µM, HCMV inh -102, LASV entry inh inconclusive | HCV confirm 2.5µM | HCV cytotox 7µM
CC1(C)Oc2ccc3ccc(=O)oc3c2-c2cn[nH]c21	HCV inh 7.1µM, HCMV inh -81, LASV entry inh inconclusive | HCV confirm inconclusive | HCV cytotox inconclusive
CC(C)Cn1c(N)c(C(=O)CSc2ccccc2)c(=O)n(C)c1=O	HCV inh inconclusive, Marburg entry inh inconclusive, FMDV antiviral 20µM | HCV confirm 7.9µM | HCV cytotox inconclusive

Screening data: PubChem, National Center for Advancing Translational Sciences (NCATS)
